The supplement of paper PMC6555819

Test system: FXR:RXRa (NR concentration 270 nM, RXRa partner concentration 90 nM)
Test: PBM binding z-score (relative to random genomic background probes); higher = stronger binding; sequences stand for … in GC…GCGATTGACAGCGTAGAATGAAGG
Procedure, shortened: (§1)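 On custom Agilent 4×180K arrays, double-stranded probes with 34-nt variable regions carried direct-repeat seeds, single-nucleotide variants, half-site ablations or random human genomic background. Ligand-free nuclear receptor dimers were applied for 1 h, and binding was read with antibodies against each partner (one per run). Binding z-scores come from regression-normalized fluorescence, with the random background probes as reference.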

Row | Sequence | PBM binding z-score
1 | ACTATTAGTTGAGACGAGGACAACCGATAGGTTG | 0.431
2 | GGTATTAGTTGAAAGGGCAACCGAATGATTCTCG | 1.14
3 | CCGACTGGGGCAAGGGTACCATAACGCACAGCCA | -0.555
4 | CGTCCAAGGTCAGCAGGTCAGTGACAGCGACGTG | 5.75
5 | CAAGCTAGGTCACGAAAGGTCAAAGTCGAATGAC | 7.45
6 | TAGCCTAGGTCATGCGGGCCATTATAGTGTCGGC | 4.23
7 | CAAACTAGGTCACCGGAAGGTCAAAGACCGCATG | 5.97
8 | TCATATAGGTAAATGCTAGGTGAAAGCCCGATCT | 0.778
9 | CTCGAAAGGTCGTGCTCAGGCGAGTATACCAAAC | 5
10 | GCTAGTTGGTCAGTAAAAGTTCACACACCGGTCG | 0.899
11 | CCGACTGGGGCATAAGGTTACCTTAAGCCAGCCC | 0.144
12 | TAGCCTAGGTCATTCAGGGGCCAGTAAAGAAAGC | 4.75
13 | CATACTGGGTCAGCTAGGCCAGAGTAGGGACGGC | 0.696
14 | CAGCCTAGGTCAGTGCCAGTATAGGAGGAACGTT | 0.914
15 | TCTCGGAGGACACGAAAGGTCAGATCTCGACATC | 3.11
16 | CAAACTAGGTCAAAGGTCCAAGTCGAGCCAACCA | 5.12
17 | CAAACTAGGTCCAAGGTCAAAGTCGAGCCAACCA | 3.97

Test system: LXRa:RXRa (NR concentration 270 nM, RXRa partner concentration 90 nM)
Test: as above
Procedure, shortened: as §1

Row | Sequence | PBM binding z-score
18 | CGTCCAAGGTCAAGGTCGGTGAAAGAGACTCGAA | 5.92
19 | TCTTGTAGATCAATAGAGGTTCAGAAAGTGCGCT | 0.78
20 | CCTACTGGGCCAACGTCATTGATCAGTCAAAGCA | -0.496
21 | AGAACGAGGGCACGCAGAGTTGATAGCAGAGTAG | 0.811
22 | GCCTATAGGTAATACAAGGTGAAAGTCCGATTGT | 2.68
23 | TAGCCTAGGTCATTGGGCGAGTATAGTACGCATC | 3.24
24 | ACAGACAGGTGAGTGAAGGTAACTAAGCTGGACG | -0.0477
25 | TTACCAAGTTGAGCTGAGGTCGTTGATCCAACTC | 0.638
26 | TGAGTGAGGTTAAAGATCAGGGAACGTGGCGTCG | 2.38
27 | CCTCGGAGGACTGAAGGTCAGAGCTGTCCGCTTT | 1.89
28 | CCTACTGGGCCACGGTCATTGATCAGTCAAAGCA | -0.19
29 | GGAACGAGGACATTCGAGTTGATAGCATGGCGAT | -0.183
30 | CTACCAAGGAGAACAAGGTCGTTGATTACTATTC | 0.515
31 | TCGAGTAGGTTGGGGGCATTCAGAATGGCGTCGA | 1.94
32 | CCAGATAGGTGAAAGGTAACTCAGTCTGGTACGC | 0.694
33 | ACTCGGAGGACAAAGGCCAGAGCTACGCCAGTGA | -0.622
34 | CAAACTAGGTCAAGTTCAAAGTCGGTTTGTGCCA | 4.84
35 | GTACCAAGGTGGATAGGTCGTTGATGAGTAGGCG | -0.16
36 | TCTGCTCGGTCAGTTGGTCAGCTAACGAGCTGCC | -0.247
37 | CATACAGTGTCAGCTAGGCCAGAGTAGGGACGGC | -0.284

Row | Sequence | PBM binding z-score
38 | CGTCCAAGGACAAAGGTCAGTGAAGAGATGACGG | 3.25
39 | TCTATTACTTGATTAGGGCAACCGAAACAGCGGA | 0.881
40 | ACTATTAGTTGAGACGAGGACAACCGATAGGTTG | 0.148
41 | GGTATTAGTTGAAAGGGCAACCGAATGATTCTCG | 1.49
42 | CCGACTGGGGCAAGGGTACCATAACGCACAGCCA | -0.391
43 | CGTCCAAGGTCAGCAGGTCAGTGACAGCGACGTG | 3.99
44 | CAAGCTAGGTCACGAAAGGTCAAAGTCGAATGAC | 8.14
45 | TAGCCTAGGTCATGCGGGCCATTATAGTGTCGGC | 3.27
46 | CAAACTAGGTCACCGGAAGGTCAAAGACCGCATG | 5.91
47 | TCATATAGGTAAATGCTAGGTGAAAGCCCGATCT | 0.754
48 | CTCGAAAGGTCGTGCTCAGGCGAGTATACCAAAC | 3.56
49 | GCTAGTTGGTCAGTAAAAGTTCACACACCGGTCG | 2.22
50 | CCGACTGGGGCATAAGGTTACCTTAAGCCAGCCC | 2.16
51 | TAGCCTAGGTCATTCAGGGGCCAGTAAAGAAAGC | 4.05
52 | CATACTGGGTCAGCTAGGCCAGAGTAGGGACGGC | 0.526
53 | CAGCCTAGGTCAGTGCCAGTATAGGAGGAACGTT | 0.456
54 | TCTCGGAGGACACGAAAGGTCAGATCTCGACATC | 3.81
55 | CAAACTAGGTCAAAGGTCCAAGTCGAGCCAACCA | 4.21
56 | CAAACTAGGTCCAAGGTCAAAGTCGAGCCAACCA | 3.48

Test system: LXRa homodimer (NR concentration 270 nM)
Test: as above
Procedure, shortened: as §1

Row | Sequence | PBM binding z-score
57 | CGTCCAAGGTCAAGGTCGGTGAAAGAGACTCGAA | 0.458
58 | TCTTGTAGATCAATAGAGGTTCAGAAAGTGCGCT | -0.0503
59 | CCTACTGGGCCAACGTCATTGATCAGTCAAAGCA | -0.262
60 | AGAACGAGGGCACGCAGAGTTGATAGCAGAGTAG | -0.396
61 | GCCTATAGGTAATACAAGGTGAAAGTCCGATTGT | -0.0258
62 | TAGCCTAGGTCATTGGGCGAGTATAGTACGCATC | 0.459
63 | ACAGACAGGTGAGTGAAGGTAACTAAGCTGGACG | -0.437
64 | TTACCAAGTTGAGCTGAGGTCGTTGATCCAACTC | -0.367
65 | TGAGTGAGGTTAAAGATCAGGGAACGTGGCGTCG | -0.367
66 | CCTCGGAGGACTGAAGGTCAGAGCTGTCCGCTTT | 0.285
67 | CCTACTGGGCCACGGTCATTGATCAGTCAAAGCA | 0.043
68 | GGAACGAGGACATTCGAGTTGATAGCATGGCGAT | -0.644
69 | CTACCAAGGAGAACAAGGTCGTTGATTACTATTC | 0.637
70 | TCGAGTAGGTTGGGGGCATTCAGAATGGCGTCGA | 0.352
71 | CCAGATAGGTGAAAGGTAACTCAGTCTGGTACGC | 0.0245
72 | ACTCGGAGGACAAAGGCCAGAGCTACGCCAGTGA | -0.482
73 | CAAACTAGGTCAAGTTCAAAGTCGGTTTGTGCCA | 4.22
74 | GTACCAAGGTGGATAGGTCGTTGATGAGTAGGCG | -0.154
75 | TCTGCTCGGTCAGTTGGTCAGCTAACGAGCTGCC | -0.549
76 | CATACAGTGTCAGCTAGGCCAGAGTAGGGACGGC | -0.667

Row | Sequence | PBM binding z-score
77 | CGTCCAAGGACAAAGGTCAGTGAAGAGATGACGG | 1
78 | TCTATTACTTGATTAGGGCAACCGAAACAGCGGA | 0.41
79 | ACTATTAGTTGAGACGAGGACAACCGATAGGTTG | 0.167
80 | GGTATTAGTTGAAAGGGCAACCGAATGATTCTCG | 1.06
81 | CCGACTGGGGCAAGGGTACCATAACGCACAGCCA | -0.264
82 | CGTCCAAGGTCAGCAGGTCAGTGACAGCGACGTG | 0.47
83 | CAAGCTAGGTCACGAAAGGTCAAAGTCGAATGAC | 8.09
84 | TAGCCTAGGTCATGCGGGCCATTATAGTGTCGGC | 0.473
85 | CAAACTAGGTCACCGGAAGGTCAAAGACCGCATG | 4.14
86 | TCATATAGGTAAATGCTAGGTGAAAGCCCGATCT | 0.00437
87 | CTCGAAAGGTCGTGCTCAGGCGAGTATACCAAAC | -0.183
88 | GCTAGTTGGTCAGTAAAAGTTCACACACCGGTCG | 4.58
89 | CCGACTGGGGCATAAGGTTACCTTAAGCCAGCCC | -0.305
90 | TAGCCTAGGTCATTCAGGGGCCAGTAAAGAAAGC | 0.681
91 | CATACTGGGTCAGCTAGGCCAGAGTAGGGACGGC | -0.513
92 | CAGCCTAGGTCAGTGCCAGTATAGGAGGAACGTT | -0.00279
93 | TCTCGGAGGACACGAAAGGTCAGATCTCGACATC | 3.83
94 | CAAACTAGGTCAAAGGTCCAAGTCGAGCCAACCA | 0.693
95 | CAAACTAGGTCCAAGGTCAAAGTCGAGCCAACCA | 1.97
